The record followed here is PubChem BioAssay (NCI).

This is part of a sample that, as a whole, favours compounds with a hit. Of some 83,000 tested, about 20% had one in any assay.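 Percent growth is the endpoint: 0 to 100 indicates growth inhibition (40 means 60% inhibition), 0 means no net growth, and negative values indicate cell death.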 Values without a mark were called inactive. Calls of active or inactive are those of the source. The calls were made as follows: active = growth percent below 10; inactive = the rest.

Among the test systems are HCT-15 colon; HT29 colon; SNB-75 CNS; SNB-19 CNS; U251 CNS; PC-3 prostate; SK-MEL-5 melanoma; UACC-62 melanoma; LOX IMVI melanoma; SK-MEL-28 melanoma; SK-MEL-2 melanoma; EKVX NSCLC; SN12C renal; TK-10 renal; ACHN renal; CAKI-1 renal; A498 renal; CCRF-CEM leukemia; MOLT-4 leukemia; UO-31 renal.
What all share (assay): NCI-60 one-dose screen, 48 h (100 = growth as untreated, 0 = no growth, -100 = all killed)
Settings in all cases: 10 µM unless noted

Take `CN(Cc1ccc(C(F)(F)F)cc1)CC(O)C(=O)Nc1ccc(Cl)cc1` (configuration not stated): the growth in the assay with HCT-15 colon was -15.4% (active); in the assay with HT29 colon, 1.26% (active); in the assay with SNB-75 CNS, 24.6%; in the assay with SNB-19 CNS, 31.4%; with U251 CNS it was -82.3% (active); in the assay on PC-3 prostate, 22%. The growth in the assay on SK-MEL-5 melanoma was 8.39% (active); in the assay with UACC-62 melanoma, 29.7%; with LOX IMVI melanoma, -85.4% (active); in the assay on SK-MEL-28 melanoma, 85.8%; in the assay on SK-MEL-2 melanoma it was -48.1% (active); with EKVX NSCLC, 12.6%. The growth with SN12C renal was -67.6% (active); in the assay with TK-10 renal, 24.3%; with ACHN renal it was -3.15% (active); in the assay with CAKI-1 renal, -59.6% (active); with A498 renal, -4.42% (active); in the assay with CCRF-CEM leukemia, -27.4% (active). Besides, in the assay with MOLT-4 leukemia, the growth is -20.9% (active).

Turning to `O=C(c1ccc(-c2ccccc2)cc1)c1ccc([N+](=O)[O-])cc1`, the growth is 103% in the assay on HCT-15 colon; 104% with HT29 colon; 105% in the assay with SNB-75 CNS; 101% in the assay on SNB-19 CNS; 99% in the assay on U251 CNS; 86.7% in the assay with PC-3 prostate. In addition, the growth with SK-MEL-5 melanoma is 97.3%; with UACC-62 melanoma it was 92.7%; in the assay on LOX IMVI melanoma it was 98.4%; in the assay with SK-MEL-28 melanoma, 122%; in the assay with SK-MEL-2 melanoma it was 104%; with EKVX NSCLC it was 98%. In addition, the growth in the assay with SN12C renal was 104%; in the assay with TK-10 renal, 124%; with ACHN renal, 97.5%; in the assay on CAKI-1 renal, 88.1%; with A498 renal it was 124%; in the assay with CCRF-CEM leukemia it was 89%. Also, the growth with MOLT-4 leukemia is 52.6%.

In the case of `COc1cc(-c2nc(SCC(C)C)nc(Nc3cccc4ccccc34)c2C#N)cc(OC)c1OC`, the growth in the assay on HCT-15 colon is 74.3%; in the assay on HT29 colon, 89.9%; in the assay with SNB-75 CNS, 94.3%; in the assay with SNB-19 CNS it was 106%; in the assay on U251 CNS, 59.1%; in the assay on PC-3 prostate, 57.1%. In addition, the growth with SK-MEL-5 melanoma is 95.5%; in the assay on UACC-62 melanoma, 86.5%; in the assay with LOX IMVI melanoma it was 103%; in the assay with SK-MEL-28 melanoma, 110%; with SK-MEL-2 melanoma it was 107%; with EKVX NSCLC, 98.7%. For the same compound, the growth in the assay on SN12C renal is 92.6%; in the assay on TK-10 renal it was 128%; in the assay with ACHN renal, 98.4%; with CAKI-1 renal, 68.5%; in the assay on A498 renal it was 74.3%; in the assay on CCRF-CEM leukemia, 75%. In addition, in the assay with MOLT-4 leukemia, the growth was 64.3%.

For the compound `O=CC1(C2(C=O)c3ccccc3-c3ccccc32)c2ccccc2-c2ccccc21`, the growth in the assay with HCT-15 colon was -36.4% (active); with HT29 colon, -53.9% (active); in the assay on SNB-75 CNS it was -79.2% (active); in the assay with SNB-19 CNS, -83% (active); with U251 CNS it was -63% (active); with PC-3 prostate, -64.5% (active). Moreover, the growth is -83.7% (active) in the assay on SK-MEL-5 melanoma; -61.5% (active) with UACC-62 melanoma; -61% (active) with LOX IMVI melanoma; -38.2% (active) with SK-MEL-28 melanoma; -44.4% (active) with SK-MEL-2 melanoma; -78.4% (active) with EKVX NSCLC. For the same compound, the growth with SN12C renal is -29.1% (active); in the assay with TK-10 renal, -79.9% (active); in the assay with ACHN renal, -79% (active); in the assay with CAKI-1 renal, -78.2% (active); with A498 renal it was -84.1% (active); with CCRF-CEM leukemia it was -5.1% (active). Also, the growth with MOLT-4 leukemia is -47.4% (active).

For the compound `COC(=O)c1cc(-c2ccccc2)[nH]c1N/N=C/c1c(Cl)cccc1Cl`, the growth was 15% in the assay on HCT-15 colon; -8.44% (active) in the assay on HT29 colon; 0.903% (active) in the assay with SNB-75 CNS; 13.6% in the assay with SNB-19 CNS; 12.1% in the assay on U251 CNS; 5.23% (active) in the assay with PC-3 prostate. The growth is 16.8% with SK-MEL-5 melanoma; 42.4% with UACC-62 melanoma; 21% in the assay on LOX IMVI melanoma; 11.4% in the assay with SK-MEL-28 melanoma; -4.44% (active) in the assay with SK-MEL-2 melanoma; -1.92% (active) with EKVX NSCLC. The growth in the assay on SN12C renal is 35.2%; with TK-10 renal, 26.4%; with ACHN renal, 44%; with CAKI-1 renal, 5.94% (active); in the assay with A498 renal, -45.8% (active); in the assay on CCRF-CEM leukemia, -8.44% (active). In the assay on MOLT-4 leukemia, the growth was -9.43% (active).

For the compound `CC(=O)n1nc(C(=O)OC(C)C)c2cc(C)c(C)cc21`, the growth in the assay on HCT-15 colon was 90.9%; in the assay with HT29 colon, 97.8%; in the assay with SNB-75 CNS, 80.7%; in the assay with SNB-19 CNS it was 98.5%; in the assay with U251 CNS, 86.3%; in the assay on PC-3 prostate, 74.2%. The growth in the assay on SK-MEL-5 melanoma was 92%; in the assay on UACC-62 melanoma, 97.6%; with LOX IMVI melanoma, 97%; in the assay on SK-MEL-28 melanoma, 114%; with SK-MEL-2 melanoma it was 106%; in the assay on EKVX NSCLC, 99%. Also, the growth was 105% in the assay with SN12C renal; 98.6% with TK-10 renal; 101% with ACHN renal; 99.3% with CAKI-1 renal; 104% in the assay on A498 renal; 84.7% in the assay with CCRF-CEM leukemia. The growth with MOLT-4 leukemia was 84.8%.

As to `CC1(C)c2[nH]c3ccccc3c2C[C@]2(C)[C@H]3CC=C4[C@@H]5C[C@@](C)(C(N)=O)CC[C@]5(C)CC[C@@]4(C)[C@]3(C)CC[C@@H]12`, the growth was 50.9% in the assay on HCT-15 colon; 62.7% in the assay with HT29 colon; 101% in the assay with SNB-75 CNS; 62.2% in the assay with SNB-19 CNS; 69.2% in the assay with U251 CNS; 50.6% with PC-3 prostate. Besides, the growth with SK-MEL-5 melanoma was 19.8%; in the assay on UACC-62 melanoma, 59.2%; in the assay with LOX IMVI melanoma it was 56.8%; in the assay on SK-MEL-28 melanoma, 77.4%; in the assay with SK-MEL-2 melanoma it was 80.3%; with EKVX NSCLC it was 31.9%. Further, the growth in the assay on SN12C renal is 61.8%; in the assay with UO-31 renal, 47.3%; in the assay with TK-10 renal, 84.2%; in the assay on ACHN renal it was 45.7%; in the assay with CAKI-1 renal, 57.7%; in the assay on CCRF-CEM leukemia it was 54.7%. Besides, in the assay on MOLT-4 leukemia, the growth was 51.2%.

As to `COc1cc(CNS(=O)(=O)c2ccc(C)cc2)ccc1OCc1cn(-c2ccc(Br)cc2)nn1`, the growth in the assay with HCT-15 colon is 103%; with HT29 colon, 105%; in the assay with SNB-75 CNS it was 87%; in the assay on SNB-19 CNS it was 104%; in the assay on U251 CNS, 101%; with PC-3 prostate, 92.2%. Further, the growth with SK-MEL-5 melanoma was 97.8%; with UACC-62 melanoma, 94.3%; in the assay on LOX IMVI melanoma it was 97.9%; in the assay with SK-MEL-28 melanoma it was 99.7%; with SK-MEL-2 melanoma, 104%; in the assay on EKVX NSCLC, 93.1%. For the same compound, the growth in the assay on SN12C renal was 105%; with TK-10 renal it was 112%; with ACHN renal, 98.4%; with CAKI-1 renal, 91.6%; in the assay on A498 renal it was 70.6%; in the assay with CCRF-CEM leukemia, 90.4%. In addition, in the assay with MOLT-4 leukemia, the growth was 101%.
